Results: PubChem BioAssay (Tox21)
Inconclusive results are not listed. The source made the active and inactive calls. Unless noted, the call rests on the fitted dose curve.

Assays:
[1] = Nuclear factor erythroid 2-related factor 2/antioxidant responsive element (Nrf2/ARE) small molecule agonists: qHTS cell viability counter screen in human keratinocytes (AID 1919968; active means well fitted curve in the direction sought with a large enough effect in the repeat runs; an effect the other way counts as inactive or inconclusive; further: nearly all actives have a fitted effect of over 55% in size)
Outline: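 Parallel cytotoxicity read: KeratinoSens HaCaT cells, compound treatment 23 h, viability by CellTiter-Fluor fluorescence 1 h post-reagent.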

[2] = Nuclear factor erythroid 2-related factor 2/antioxidant responsive element (Nrf2/ARE) small molecule agonists: luciferase reporter gene qHTS assay in human keratinocytes (AID 1919969); further: nearly all actives have a fitted effect of over 35% in size
[3] = molecular target: Gonadotropin-releasing hormone receptor (Homo sapiens) (UniProt P30968); assay: Human gonadotropin-releasing hormone receptor (GnRHR) small molecule agonists, calcium flux assay in GnRHR-HEK293 cells (AID 1920063); further: nearly all actives have a fitted effect of over 35% in size
Outline: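 Calcium flux, agonist mode, human GnRHR stably integrated in HEK293; dye 1 h at 37 C before compound; Ex/Em=480/540 kinetic read, 3 min; 15 concentrations, triplicate.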

[4] = molecular target: KiSS-1 receptor (Homo sapiens) (UniProt Q969F8); assay: Human kisspeptin (KISS1R) small molecule agonists, calcium flux assay in KISS1R-HEK293 cells (AID 1920064; active means well fitted curve in the direction sought with a large enough effect in the repeat runs; an effect the other way counts as inactive or inconclusive)
Outline: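 Triplicate 15-concentration series were applied to dye-loaded human KISS1R HEK293 cells, and agonist-evoked calcium fluorescence was captured for 3 min.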

[5] = G protein-coupled receptor (GPCR) small molecule agonists, calcium flux assay: HEK293 wild type cell line counter screen (AID 1920065)
Outline: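 Non-specific calcium responders were flagged by adding DMSO-dissolved compounds to dye-loaded cells and reading 480/540 nm fluorescence each second for 3 min; ATP served as positive control.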

[6] = p53 small molecule agonists, cell-based qHTS assay with human liver microsomes (AID 1963577);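 further: p53 response element beta-lactamase reporter cells with liver microsomes plus NADPH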
Outline: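 Reporter activation was measured by LiveBLAzer fluorescence intensity in p53RE-bla cells, which had been exposed to compounds for 16 h at 37 C alongside 0.5 mg/mL human liver microsomes and 0.5 mg/mL NADPH (final concentrations).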

[7] = p53 small molecule agonists, cell-based qHTS assay with rat liver microsomes (AID 1963578)
Outline: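 Compound in DMSO added to p53RE-bla cells 5 h post-plating; rat microsomes/NADPH 0.5 mg/mL final; 16 h, 37 C; LiveBLAzer 2 h RT.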

[8] = p53 small molecule agonists, cell-based qHTS assay with human liver microsomes: qHTS cell viability counter screen (AID 1963579); further: nearly all actives have a fitted effect of over 45% in size
Outline: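 HLM-supplemented (0.5 mg/mL final) and NADPH-supplemented (0.5 mg/mL final) p53RE-bla cultures, 4,000 cells per well, were dosed with compounds in DMSO for 16 h at 37 C; luminescent ATP detection (CellTiter-Glo, 30 min, room temperature) quantified surviving cells.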

[9] = p53 small molecule agonists, cell-based qHTS assay with rat liver microsomes: qHTS cell viability counter screen (AID 1963580); further: nearly all actives have a fitted effect of over 45% in size
Outline: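 Cytotoxicity counter screen: intracellular ATP measured by CellTiter-Glo luminescence in the same wells as the beta-lactamase reporter read, on HCT-116 p53RE-bla cells exposed 16 h at 37 C to compounds with rat liver microsomes and NADPH, each 0.5 mg/mL final.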

[10] = p53 small molecule agonists, cell-based qHTS assay: qHTS cell viability counter screen (AID 1963581); further: nearly all actives have a fitted effect of over 45% in size
Outline: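 Multiplexed with the reporter read, a CellTiter-Glo step (30 min, room temperature) gauges ATP-based viability of HCT-116 p53RE-bla cells after 16 h compound incubation at 37 C.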

[11] = p53 small molecule agonists, cell-based qHTS assay (AID 1963582; active means well fitted activation curve with a large enough effect in the signal ratio in the repeat runs, not every such curve was filed as active; the % refers to the signal ratio)
Outline: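 Beta-lactamase reporter cells (p53RE-bla) treated with compounds for 16 h at 37 C; FRET substrate, 2 h, room temperature; fluorescence intensity.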

[12] = molecular target: 5-hydroxytryptamine receptor 2A (Homo sapiens) (UniProt P28223); assay: 5-hydroxytryptamine receptor 2A (HTR2A) small molecule antagonists, cell-based qHTS assay (AID 1963586); further: nearly all actives have a fitted effect of over 45% in size
Outline: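 CHO cells stably expressing human HTR2A were plated for 18 h at 37 C, then loaded with calcium dye for 1 h. Compounds were preincubated 5 min at room temperature before DOI (4 nM solution) was added. Kinetic fluorescence was read for 3 min.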

[13] = molecular target: 5-hydroxytryptamine receptor 2A (Homo sapiens) (UniProt P28223); assay: 5-hydroxytryptamine receptor 2A (HTR2A) small molecule agonists, cell-based qHTS assay (AID 1963587); further: nearly all actives have a fitted effect of over 30% in size
Outline: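 CHO cells stably expressing human HTR2A, plated 18 h, loaded with calcium dye 1 h at 37 C. Agonist mode: compounds added and intracellular calcium fluorescence recorded kinetically for 2 min at 1 sec intervals.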

[14] = molecular target: Muscarinic acetylcholine receptor M1 (Homo sapiens) (UniProt P11229); assay: Cholinergic receptor muscarinic 1 (CHRM1) small molecule antagonists, cell-based qHTS assay (AID 1963588); further: nearly all actives have a fitted effect of over 40% in size
Outline: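 Compounds were tested at 15 concentrations in three independent runs. Dye-loaded CHRM1-CHO cells were exposed 5 min at room temperature before stimulation by acetylcholine added at 50nM. Intracellular calcium was read kinetically on FDSS for 3 min.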

[15] = molecular target: Muscarinic acetylcholine receptor M1 (Homo sapiens) (UniProt P11229); assay: Cholinergic receptor muscarinic 1 (CHRM1) small molecule agonists, cell-based qHTS assay (AID 1963589); further: nearly all actives have a fitted effect of over 35% in size
Outline: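 qHTS, 15-point titration, 3 independent runs: compounds pin-transferred onto dye-loaded CHRM1-CHO cells (human M1), calcium fluorescence followed every second to detect agonism.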

[16] = cAMP Responsive Elements (CRE) small molecule agonists, cell-based qHTS assay (AID 1963590)
Outline: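 Quantitative HTS for CRE agonists: HEK 293T CRE-bla cells, overnight plating, 3 h compound incubation at 37 C/5% CO2, then 2 h room-temperature LiveBLAzer B/G FRET substrate loading.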

[17] = cAMP Responsive Elements (CRE) small molecule antagonists, cell-based qHTS assay (AID 1963591; active means well fitted inhibition curve with a large enough effect in the signal ratio in the repeat runs, not every such curve was filed as active; the % refers to the signal ratio)
Outline: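 Fluorescence intensity from cleaved LiveBLAzer B/G substrate (2 h, room temperature) quantified CRE-bla activity in HEK 293T cells exposed 3 h to compound with 0.25 uM final NKH477.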

[18] = molecular target: Beta-2 adrenergic receptor (Homo sapiens) (UniProt P07550); assay: Adrenergic beta2 receptor (ADRB2) small molecule antagonists, cell-based qHTS assay (AID 1963592); further: series mostly up to about 92 µM; nearly all actives have a fitted effect of over 50% in size
Outline: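 Assay format: CHO-ADRB2 cells, 18-20hr seeding at 37C/5% CO2, then compound plus 1nM isoproterenol agonist mix for 0.5hr RT. Homogeneous time-resolved fluorescence cAMP detection after 1hr, expressed as 665/615 nm ratio.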

[19] = molecular target: D(2) dopamine receptor (Homo sapiens) (UniProt P14416); assay: Dopamine D2 receptor (DRD2) small molecule agonists, cell-based qHTS assay (AID 1963594); further: nearly all actives have a fitted effect of over 35% in size
Outline: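 HEK293 cells stably expressing human DRD2, pre-treated with PDE inhibitor Ro20-1724 (0.1 mM final) and compound 10 min at room temperature, then stimulated with NKH477 (200nM […]) for 30 min. cAMP read by HTRF (665/620 nm).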

[20] = molecular target: D(2) dopamine receptor (Homo sapiens) (UniProt P14416); assay: Dopamine D2 receptor (DRD2) small molecule antagonists, cell-based qHTS assay (AID 1963595; active means well fitted inhibition curve with a large enough effect in the signal ratio in the repeat runs, with a control signal flat; the % refers to the signal ratio)
Outline: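 Human DRD2 antagonist qHTS measuring cAMP by HTRF. The cells are exposed to compound for 10 min, then to NKH477 (200 nM) and quinpirole (12 nM) for 30 min at RT, with Ro20-1724 (0.1 mM) present throughout.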
On the % scale 0 is the no-effect control and ±100 the full control effect.

Sequence of Muscarinic acetylcholine receptor M1 (Homo sapiens) (P11229 whole entry, looked up): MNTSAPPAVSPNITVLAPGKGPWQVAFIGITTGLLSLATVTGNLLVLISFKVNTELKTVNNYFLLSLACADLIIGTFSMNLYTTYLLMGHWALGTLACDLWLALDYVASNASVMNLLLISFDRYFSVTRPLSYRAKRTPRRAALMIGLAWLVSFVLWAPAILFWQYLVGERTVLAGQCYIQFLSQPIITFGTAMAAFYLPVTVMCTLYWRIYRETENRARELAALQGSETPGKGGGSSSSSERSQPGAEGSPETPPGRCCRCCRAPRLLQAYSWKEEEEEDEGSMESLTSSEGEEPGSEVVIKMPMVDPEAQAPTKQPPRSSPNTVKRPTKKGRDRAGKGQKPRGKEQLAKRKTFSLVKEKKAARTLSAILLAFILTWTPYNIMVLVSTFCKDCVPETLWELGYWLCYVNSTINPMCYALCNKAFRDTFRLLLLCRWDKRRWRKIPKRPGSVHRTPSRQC
Sequence of KiSS-1 receptor (Homo sapiens) (Q969F8 whole entry, looked up): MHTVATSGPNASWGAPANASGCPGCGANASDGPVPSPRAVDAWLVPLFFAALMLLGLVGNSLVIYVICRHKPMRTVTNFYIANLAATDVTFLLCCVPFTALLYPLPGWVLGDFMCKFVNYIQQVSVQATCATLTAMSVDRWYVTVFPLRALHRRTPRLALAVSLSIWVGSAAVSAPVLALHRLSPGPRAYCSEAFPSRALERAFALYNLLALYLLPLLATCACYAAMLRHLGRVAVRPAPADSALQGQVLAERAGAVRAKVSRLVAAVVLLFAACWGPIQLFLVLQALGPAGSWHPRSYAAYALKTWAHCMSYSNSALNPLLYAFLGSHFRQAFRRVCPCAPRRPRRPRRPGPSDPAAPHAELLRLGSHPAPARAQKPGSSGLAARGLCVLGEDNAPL
Sequence of D(2) dopamine receptor (Homo sapiens) (P14416 whole entry, looked up): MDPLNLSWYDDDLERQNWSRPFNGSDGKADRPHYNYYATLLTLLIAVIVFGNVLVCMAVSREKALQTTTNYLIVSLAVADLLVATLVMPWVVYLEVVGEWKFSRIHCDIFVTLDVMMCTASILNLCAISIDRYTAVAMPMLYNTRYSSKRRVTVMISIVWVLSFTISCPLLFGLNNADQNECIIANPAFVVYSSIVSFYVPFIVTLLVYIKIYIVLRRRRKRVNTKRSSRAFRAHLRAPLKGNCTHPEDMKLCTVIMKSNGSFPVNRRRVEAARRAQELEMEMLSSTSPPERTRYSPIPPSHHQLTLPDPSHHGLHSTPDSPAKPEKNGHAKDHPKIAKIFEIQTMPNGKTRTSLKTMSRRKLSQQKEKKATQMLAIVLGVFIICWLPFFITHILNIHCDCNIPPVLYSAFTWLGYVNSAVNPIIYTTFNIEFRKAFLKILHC
Sequence of 5-hydroxytryptamine receptor 2A (Homo sapiens) (P28223 whole entry, looked up): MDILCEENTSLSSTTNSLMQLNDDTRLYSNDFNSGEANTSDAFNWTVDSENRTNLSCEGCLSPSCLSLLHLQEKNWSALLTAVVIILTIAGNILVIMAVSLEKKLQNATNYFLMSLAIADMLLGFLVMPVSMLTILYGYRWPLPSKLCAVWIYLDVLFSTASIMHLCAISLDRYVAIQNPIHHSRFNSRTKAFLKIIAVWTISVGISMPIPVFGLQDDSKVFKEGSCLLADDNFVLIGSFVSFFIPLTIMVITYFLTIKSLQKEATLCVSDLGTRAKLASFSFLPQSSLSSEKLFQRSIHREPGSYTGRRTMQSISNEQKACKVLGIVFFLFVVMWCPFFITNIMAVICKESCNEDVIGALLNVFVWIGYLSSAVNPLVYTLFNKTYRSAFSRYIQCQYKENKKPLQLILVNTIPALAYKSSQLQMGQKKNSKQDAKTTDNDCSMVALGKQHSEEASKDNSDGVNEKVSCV
Sequence of Beta-2 adrenergic receptor (Homo sapiens) (P07550 whole entry, looked up): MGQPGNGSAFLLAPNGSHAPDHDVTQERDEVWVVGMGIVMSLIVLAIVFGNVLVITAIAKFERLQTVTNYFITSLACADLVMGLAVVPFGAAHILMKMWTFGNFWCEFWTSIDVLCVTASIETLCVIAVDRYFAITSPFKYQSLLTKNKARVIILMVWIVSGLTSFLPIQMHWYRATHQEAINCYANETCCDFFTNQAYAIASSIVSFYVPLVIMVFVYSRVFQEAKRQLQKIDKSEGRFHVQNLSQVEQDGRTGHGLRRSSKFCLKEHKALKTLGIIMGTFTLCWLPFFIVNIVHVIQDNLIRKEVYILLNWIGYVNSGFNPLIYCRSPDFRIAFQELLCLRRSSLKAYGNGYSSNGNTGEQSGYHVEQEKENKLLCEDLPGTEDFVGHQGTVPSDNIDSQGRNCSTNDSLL
Sequence of Gonadotropin-releasing hormone receptor (Homo sapiens) (P30968 whole entry, looked up): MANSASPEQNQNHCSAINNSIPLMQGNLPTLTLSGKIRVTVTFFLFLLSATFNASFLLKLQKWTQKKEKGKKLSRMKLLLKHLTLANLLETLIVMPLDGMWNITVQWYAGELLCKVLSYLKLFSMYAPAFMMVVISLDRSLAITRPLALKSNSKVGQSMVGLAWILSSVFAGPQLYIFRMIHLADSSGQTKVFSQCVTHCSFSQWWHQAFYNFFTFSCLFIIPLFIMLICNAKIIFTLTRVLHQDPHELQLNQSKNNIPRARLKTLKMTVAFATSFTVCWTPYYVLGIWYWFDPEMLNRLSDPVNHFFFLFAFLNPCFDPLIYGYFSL

CCCCC(CC)COC(=O)CCCCC(=O)OCC(CC)CCCC (centres undefined)
inactive: Potency [1] | Potency [2] | Potency [3] | Potency [4] | Potency [5] | Potency [6] | Potency [7] | Potency [8] | Potency [9] | Potency [10] | Potency [11] | Potency [12] | Potency [13] | Potency [14] | Potency [15] | Potency [16] | Potency [17] | Potency [18] | Potency [19] | Potency [20]

COc1ccc([C@@H]2CC(=O)c3c(O)cc(O[C@@H]4O[C@H](CO[C@@H]5O[C@@H](C)[C@H](O)[C@@H](O)[C@H]5O)[C@@H](O)[C@H](O)[C@H]4O)cc3O2)cc1OC
inactive: Potency [1] | Potency [2] | Potency [3] | Potency [4] | Potency [5] | Potency [6] | Potency [7] | Potency [8] | Potency [9] | Potency [10] | Potency [11] | Potency [12] | Potency [13] | Potency [14] | Potency [15] | Potency [16] | Potency [17] | Potency [18] | Potency [19] | Potency [20]

CC/C(C)=N/O
inactive: Potency [1] | Potency [2] | Potency [3] | Potency [4] | Potency [5] | Potency [6] | Potency [7] | Potency [8] | Potency [9] | Potency [10] | Potency [11] | Potency [12] | Potency [13] | Potency [14] | Potency [15] | Potency [16] | Potency [17] | Potency [18] | Potency [19] | Potency [20]

NC(=O)OCC(COC(N)=O)c1ccccc1
inactive: Potency [1] | Potency [2] | Potency [3] | Potency [4] | Potency [5] | Potency [6] | Potency [7] | Potency [8] | Potency [9] | Potency [10] | Potency [11] | Potency [12] | Potency [13] | Potency [14] | Potency [15] | Potency [16] | Potency [17] | Potency [18] | Potency [19] | Potency [20]

Nc1ccc(C(=O)O)cc1
inactive: Potency [1] | Potency [2] | Potency [3] | Potency [4] | Potency [5] | Potency [6] | Potency [7] | Potency [8] | Potency [9] | Potency [10] | Potency [11] | Potency [12] | Potency [13] | Potency [14] | Potency [15] | Potency [16] | Potency [17] | Potency [18] | Potency [19] | Potency [20]

CCOC(=O)CC(=O)OCC
inactive: Potency [1] | Potency [2] | Potency [3] | Potency [4] | Potency [5] | Potency [6] | Potency [7] | Potency [8] | Potency [9] | Potency [10] | Potency [11] | Potency [12] | Potency [13] | Potency [14] | Potency [15] | Potency [16] | Potency [17] | Potency [18] | Potency [19] | Potency [20]

CN(C)CCCN
inactive: Potency [1] | Potency [2] | Potency [3] | Potency [4] | Potency [5] | Potency [6] | Potency [7] | Potency [8] | Potency [9] | Potency [10] | Potency [11] | Potency [12] | Potency [13] | Potency [14] | Potency [15] | Potency [16] | Potency [17] | Potency [18] | Potency [19] | Potency [20]

CCc1ccccc1CC
inactive: Potency [1] | Potency [2] | Potency [3] | Potency [4] | Potency [5] | Potency [6] | Potency [7] | Potency [8] | Potency [9] | Potency [10] | Potency [11] | Potency [12] | Potency [13] | Potency [14] | Potency [15] | Potency [16] | activity change, negative = inhibition [17] 3.92% [at 18.9 µM] | activity change, negative = inhibition [18] -5.37% [at 19 µM] | Potency [19]

CC(=O)C(C)C
inactive: Potency [1] | Potency [2] | Potency [3] | Potency [4] | Potency [5] | Potency [6] | Potency [7] | Potency [8] | Potency [9] | Potency [10] | Potency [11] | Potency [12] | Potency [13] | Potency [14] | Potency [15] | Potency [16] | Potency [17] | Potency [18] | Potency [19] | Potency [20]

NC(=O)NC1NC(=O)NC1=O (centres undefined)
inactive: Potency [1] | Potency [2] | Potency [3] | Potency [4] | Potency [5] | Potency [6] | Potency [7] | Potency [8] | Potency [9] | Potency [10] | Potency [11] | Potency [12] | Potency [13] | Potency [14] | Potency [15] | Potency [16] | Potency [17] | Potency [18] | Potency [19] | Potency [20]

C=CCOC(=O)C(=C)C
inactive: Potency [1] | Potency [2] | Potency [3] | Potency [4] | Potency [5] | Potency [6] | Potency [7] | Potency [8] | Potency [9] | Potency [10] | Potency [11] | Potency [12] | Potency [13] | Potency [14] | Potency [15] | Potency [16] | Potency [17] | Potency [18] | Potency [19] | Potency [20]

C=Cc1cccc(C)c1
inactive: Potency [1] | Potency [2] | Potency [3] | Potency [4] | Potency [5] | Potency [6] | Potency [7] | Potency [8] | Potency [9] | Potency [10] | Potency [11] | Potency [12] | Potency [13] | Potency [14] | Potency [15] | Potency [16] | Potency [17] | Potency [18] | Potency [19] | Potency [20]

Cc1cccc2n[nH]nc12
inactive: Potency [1] | Potency [2] | Potency [3] | Potency [4] | Potency [5] | Potency [6] | Potency [7] | Potency [8] | Potency [9] | Potency [10] | Potency [11] | Potency [12] | Potency [13] | Potency [14] | Potency [15] | Potency [16] | Potency [17] | Potency [18] | Potency [19] | Potency [20]

c1ccc2n[nH]nc2c1
inactive: Potency [1] | Potency [2] | Potency [3] | Potency [4] | Potency [5] | Potency [6] | Potency [7] | Potency [8] | Potency [9] | Potency [10] | Potency [11] | Potency [12] | Potency [13] | Potency [14] | Potency [15] | Potency [16] | Potency [17] | Potency [18] | Potency [19] | Potency [20]
